# Compounds with a hit are over-represented: about 12% of the library has one in this group of screens.
# G9a inh = G9a (human) methyltransferase inhibition; G9a H3K9 monomethylation, AlphaScreen, 2 h; Potency, µM (doses to about 102 µM), usual class: inhibitors; hit rate 8.8% among 350,000; AID 504332; note: nearly all actives have a fitted effect of over 75% in size
# Target sequence (Q96KQ7 913-1193 limits assumed): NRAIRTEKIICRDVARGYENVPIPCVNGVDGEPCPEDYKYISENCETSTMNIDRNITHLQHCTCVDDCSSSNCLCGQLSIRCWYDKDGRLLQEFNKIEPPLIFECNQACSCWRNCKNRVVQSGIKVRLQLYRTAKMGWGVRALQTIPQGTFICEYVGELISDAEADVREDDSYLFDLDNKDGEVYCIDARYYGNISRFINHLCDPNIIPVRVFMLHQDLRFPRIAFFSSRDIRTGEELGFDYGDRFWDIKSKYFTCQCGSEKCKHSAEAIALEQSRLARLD
#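 Methyltransferase reactions run at room temperature for 2 h (20 nM enzyme, 500 nM biotin-H3K9 peptide, 20 uM SAM) after a 15 min compound preincubation; product detected by AlphaScreen beads and anti-H3K9me1 antibody.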
# JMJD2A Tudor inh = inhibitors of human JMJD2A Tudor domain | O75164 | AlphaScreen JMJD2A-Tudor / H3K4me3 peptide binding | Potency, µM (top dose mostly 114 µM), usual class: inhibitors | hit rate 4.4% among 390,000 | AID 504339; note: nearly all actives have a fitted effect of over 50% in size
# Sfp PPTase inh = Sfp phosphopantetheinyl transferase inhibition; Q9F4F7; Biochemical Sfp PPTase activity, qHTS; Potency, µM, usual class: inhibitors; hit rate 3.5% among 310,000; AID 1490;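 note: the enzyme is Sfp with the accession as filed and its product quenches rhodamine fluorescence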
#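 Reaction rates are the 30-min fluorescence difference (ex 525, em 598 nm) in wells containing 15 nM Sfp, 5 uM rhodamine-CoA and 12.5 uM BHQ-2-YbbR at pH 7.6 with 10 mM MgCl2.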
# HP1b binding inh = blocks HP1-beta chromodomain binding to methylated histone tails. AID 540317. Potency, µM (series often up to 114 µM), actives largely listed as inhibitors. hit rate 0.56% among 390,000. AlphaScreen HP1-beta / biotin-H3K9me3 peptide binding. P83916; note: nearly all actives have a fitted effect of over 70% in size
# Target sequence (P83916 whole entry, looked up): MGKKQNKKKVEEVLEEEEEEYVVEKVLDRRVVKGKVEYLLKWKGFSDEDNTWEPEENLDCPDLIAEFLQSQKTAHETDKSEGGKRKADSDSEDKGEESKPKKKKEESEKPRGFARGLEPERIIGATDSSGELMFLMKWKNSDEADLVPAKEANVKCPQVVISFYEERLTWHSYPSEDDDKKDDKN
#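 Compound inhibition of the preformed complex between 50 nM HP1-beta and 50 nM biotinylated H3K9me3 peptide was read by AlphaScreen. Buffer was PBS pH 7.4 with 0.01% Tween-20. Incubations ran 30 min at room temperature, with 10 ug/mL donor/acceptor beads.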
# BAZ2B inh = blocks human BAZ2B; Q9UIF8; AlphaScreen BAZ2B-H3K14Ac peptide displacement; Potency, µM (titrated, usually from 114 µM), hits mostly inhibitors; hit rate 4.4% among 360,000; AID 504333; note: nearly all actives have a fitted effect of over 60% in size
#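 Inhibition is scored as reduced AlphaScreen emission. The BAZ2B/b-H3(5-23)K14Ac complex (50 nM each) in PBS pH 7.4, 0.01% Tween-20 meets compound (up to 110 uM) for 30 min at RT before bead addition.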
# Numbers stand for hits; n = inactive; u = inconclusive; x = not tested or not shown; ! = repeats disagree; [ ] = another dose, or the depositor's remark. Calls come from the whole dose curve; as a rule, active = well fitted curve in the direction sought with a large enough effect; inconclusive = small, poorly fitted or top-dose-only effect, or another doubt; inactive = no such curve, though single readings can be large; an effect the other way counts as inactive or inconclusive.
SMILES,G9a inh,JMJD2A Tudor inh,Sfp PPTase inh,HP1b binding inh,BAZ2B inh
Cc1cc(C)n2nc(CC(=O)NNC(=O)c3ccccc3Cl)nc2n1,7.1µM,n,n,n,n
CC(=O)Oc1cccc2c1C(=O)C1CC=CC(OC(C)=O)C1C2=O (stereo not drawn),x,u,x,n,x
COc1cc(NC(=O)CCn2cnc3ccccc3c2=O)cc(OC)c1,n,n,x,n,n
CC1CCC(N2CCN(S(C)(=O)=O)CC2)CC1 (stereo not drawn),u,3.2µM,n,45µM,32µM
COc1cccc2cc(C(=O)C3=C(O)C(=O)N(CCN4CCOCC4)C3c3cccs3)oc12 (stereo not drawn),n,79µM,n,n,n
Cc1ccc(NC(=O)C(=O)NCC(c2cccnc2)N2CCc3ccccc3C2)cc1 (stereo not drawn),n,n,x,n,n
COc1ccc(C2C(C#N)=C(N)Oc3n[nH]c(C)c32)cc1Cn1nc(C)c([N+](=O)[O-])c1C (stereo not drawn),10µM,n,n,n,n
Cc1ccc(-c2nnc(Nc3cccc(O)c3)c3ccccc23)cc1S(=O)(=O)N1CCCCC1,n,n,x,n,n
CC12CCC3c4ccc(O)cc4CCC3C1CC(=NO)C2O (stereo not drawn),x,n,x,n,x
CN(C)CC(C)(C)CNC(=O)C1CCN(CCCc2ccccc2)CC1,u,56.2µM,n,n,n
CCOc1ccccc1NC(=O)Cn1c(=O)n(CCC(C)C)c(=O)c2cccnc21,n,n,x,n,n
COc1ccc(NC2CCCN(C(=O)c3ccc(C(C)=O)s3)C2)cc1 (stereo not drawn),50µM,n,n,n,n
CCOC(=O)CSc1n[nH]c(-c2cccnc2)n1,n,n,n,n,n
Cc1ccccc1-c1cc(NCc2ccccc2)ncn1,n[0.501 µM],x,n,x,x
CC(=O)Nc1ccc(C(=O)Nc2nc(-c3cccnc3)cs2)cc1,4µM,n,u,n,n
CN(C(=S)NC(=O)CCCOc1ccc(Cl)cc1Cl)c1ccccc1,u,n,50µM,n,n
COc1ccccc1N(C)S(=O)(=O)c1ccc(C(=O)N(CC(N)=O)C(C)C)cc1,n,n,n,n,89.1µM
O=C(COC(=O)c1ccccn1)c1ccc(Br)cc1,50.1µM,28.2µM,n,n,25.1µM
COc1ccc(NC(=S)NCCSc2ccc(Cl)cc2)c(OC)c1,13µM,n,u,n,u
CCN1CCN(c2ccc(S(=O)(=O)N3CCCCC3)cc2NC(=O)COc2ccccc2)CC1,50µM,u,x,n,u
COC(=O)CCNc1n[nH]c(=O)[nH]c1=O,n,n,n,n,n
CC1CCN(S(=O)(=O)c2cc(C(=O)NCc3ccc(N(C)C)cc3)n(C)c2)CC1,10µM,56.2µM,x,n,35.5µM
Clc1ccc2c(c1)NC(c1ccncc1)=NC(c1cccs1)=N2,28.2µM,u,x,n,u
N#Cc1ccsc1NC(=O)CCc1ccccc1,25.1µM,n,n,n,u
CCN(CC)S(=O)(=O)N1CCC(C(=O)NCc2ccc(C)cc2)CC1,n,n,n,n,n
SMILES,G9a inh,JMJD2A Tudor inh,Sfp PPTase inh,HP1b binding inh,BAZ2B inh
COc1ccc(/C=C/C(=O)c2ccccn2)cc1,39.8µM,n,28.2µM,n,u
O=C1Cc2cc(S(=O)(=O)N3CCN(c4ccc(Br)cc4)CC3)ccc2N1,x,141µM,x,x,x
COc1ccc(Cl)cc1NC(=O)CN(C)C(=O)CCNC(=O)c1ccccc1OC,n[12.7 µM],n,x,n,n
Cc1c(NC(=O)c2cc3ccccc3oc2=O)c(=O)n(-c2ccccc2)n1C,25.1µM,n,n,n,n
O=C(O)C1CC=CC2CCN(C3CC3)C(=O)C21 (stereo not drawn),x,n,n,n,x
Cc1c(CNC2CCCCCC2)c(C(=O)O)c(C)n1Cc1ccc(F)cc1Cl,n,n,x,n,n
Cc1cc(C)c(S(=O)(=O)/N=C2\C=C(Nc3ccc(C(=O)O)cc3)C(=O)c3ccccc32)c(C)c1,10µM,32µM,50µM,u,8.9µM
O=C1/C(=C\c2cccc([N+](=O)[O-])c2O)SC(=S)N1Cc1ccccc1,2µM,8.9µM,u,u,2µM
NCCOc1ccccc1-c1ccccc1,n,n,n,n,n
CC1(c2ccc(OC(F)F)cc2)NC(=O)N(CC(=O)Nc2ccc(Cl)cc2F)C1=O (stereo not drawn),n,n,n,n,n
Cc1[nH]nc(SCC(=O)N2CCCC2)c1[N+](=O)[O-],n,n,n,n,n
Cc1cc(C)cc(C(=O)N/N=C/c2ccoc2)c1,n,n,n,n,n
Cc1ccc(Cn2cc(S(=O)(=O)c3ccccc3)c(=O)c3cc(F)c(N4CCOCC4)cc32)cc1,n,n,x,n,n
Cc1ccc2nc(N3C(=O)C(O)=C(C(=O)c4cc5ccccc5o4)C3c3cccs3)sc2c1 (stereo not drawn),n,u,39.8µM,n,n
Cc1cccc2nc(CSc3nnc(N)s3)cn12,31.6µM,n,n,n,n
